Records with an inconclusive call do not appear. Active and inactive are the calls of the source. Calls follow the shape of the full dose curve.
% is scaled to controls: 0 for no effect and ±100 for the full control effect.

The first experiment can be described thus: qHTS assay to identify small molecule agonists of the NFkB signaling pathway - cell viability counter screen (AID 1159515). Also: nearly all actives have a fitted effect of over 55% in size. The conditions noted are these: NFkB-bla ME-180 viability, CellTiter-Glo luminescence, 5 h; series mostly up to 61 µM; activity, negative = cytotoxic: at the top concentration. In short, it runs like this: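 Viability in NFkB-bla ME-180 cells was measured by CellTiter-Glo luminescence, 30 min room temperature, in wells already treated 5 hr with compounds and read for reporter FRET.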
For orientation: In qHTS, concentration-response curves come from the screen itself.
On to `CC(CO)c1ccccc1` (stereo unspecified), for which the “activity, negative = cytotoxic” value was 13.1% (inactive).

As to `CCOc1cc([N+](=O)[O-])c(OCC)cc1N1CCOCC1`, the “activity, negative = cytotoxic” value was -2.97% (inactive).

Regarding `CC(=O)c1sc(C)nc1C`, the “activity, negative = cytotoxic” value is 4% (inactive).

Turning to `O=S(O)(O)=S`, the activity, negative = cytotoxic is 0.146% [at 6.95 µM] (inactive).

As for `CCO[Si](CCCS)(OCC)OCC`, the “activity, negative = cytotoxic” value was -0.868% (inactive).

With `N[C@@H](COP(=O)(O)O)C(=O)O`, the “activity, negative = cytotoxic” value was -5% [at 28.5 µM] (inactive).

Take `Brc1ccc(-c2ccccc2)cc1`: the “activity, negative = cytotoxic” value was 12.3% (inactive).

On to `CCCCC(CC)COCCO` (stereo unspecified), for which the “activity, negative = cytotoxic” value is -0.736% (inactive).

Consider `CN1C(C)(C)CCCC1(C)C`, for which the “activity, negative = cytotoxic” value was -1.39% (inactive).

With `Nc1nnc(-c2cccc(Cl)c2Cl)c(N)n1`, the “activity, negative = cytotoxic” value was -5.95% (inactive).

With `COc1nccnc1NS(=O)(=O)c1ccc(N)cc1`, the “activity, negative = cytotoxic” value is 10.5% (inactive).

As for `Nc1ncnc(Nc2ccccc2)n1`, the “activity, negative = cytotoxic” value is -4.78% (inactive).

`CC1=CCC(C(C)C)=CC1`: the “activity, negative = cytotoxic” value was 1.81% (inactive).

On to `CN1CCN(CC(=O)N2c3ccccc3C(=O)Nc3cccnc32)CC1`, for which the activity, negative = cytotoxic is 1.12% [at 6.95 µM] (inactive).

In the case of `CCCOC(=O)C(C)O` (stereo unspecified), the “activity, negative = cytotoxic” value is 3.64% [at 78.8 µM] (inactive).

As for `CCOCCOCCOCC`, the “activity, negative = cytotoxic” value is -2.61% (inactive).

As for `CC(=C(CCOC(=O)C(C)C)SSC(CCOC(=O)C(C)C)=C(C)N(C=O)Cc1cnc(C)nc1N)N(C=O)Cc1cnc(C)nc1N`, the “activity, negative = cytotoxic” value was 1.56% (inactive).

In the case of `COc1ccc(-c2cc(=O)c3c(O)cc(O[C@@H]4O[C@H](CO[C@@H]5O[C@@H](C)[C@H](O)[C@@H](O)[C@H]5O)[C@@H](O)[C@H](O)[C@H]4O)cc3o2)cc1O`, the “activity, negative = cytotoxic” value is 11.2% (inactive).

For `Cc1c(I)c(=O)n(-c2ccccc2)n1C`, the “activity, negative = cytotoxic” value is 7.63% (inactive).

As for `CCCCCCCCSCC`, the “activity, negative = cytotoxic” value is -1.31% (inactive).

`CCC(C=O)CC`: the “activity, negative = cytotoxic” value was 0% [at 78.8 µM] (inactive).

Take `COc1cc(NS(=O)(=O)c2ccc(N)cc2)nc(OC)n1`: the “activity, negative = cytotoxic” value is -0.934% (inactive).

As to `CCN(CC)CC(=O)Nc1c(C)cccc1C`, the “activity, negative = cytotoxic” value was -4.67% (inactive).

For the compound `NC(CO)C(=O)NNCc1ccc(O)c(O)c1O` (stereo unspecified), the “activity, negative = cytotoxic” value was -4.13% (inactive).

For `CCCCCCCCCCl`, the “activity, negative = cytotoxic” value was 12.5% [at 78.8 µM] (inactive).

As to `CCOC(=O)c1ncn2c1CN(C)C(=O)c1cc(F)ccc1-2`, the “activity, negative = cytotoxic” value was -0.501% (inactive).

For the compound `N[C@@H](CCC(=O)N[C@@H](CS)C(=O)NCC(=O)O)C(=O)O`, the “activity, negative = cytotoxic” value is 6.37% [at 28.5 µM] (inactive).

On to `Cc1cc(C(C)(C)C)c(O)c(C)c1CC1=NCCN1`, for which the “activity, negative = cytotoxic” value is -0.6% (inactive).

Turning to `O=C(O)Cc1ccc(Cl)cc1Cl`, the “activity, negative = cytotoxic” value is 15.3% (inactive).

For the compound `O=C(OCc1ccccc1)C(=O)OCc1ccccc1`, the “activity, negative = cytotoxic” value is 5.4% (inactive).

With `CC(C)C(=O)OCCc1ccccc1`, the “activity, negative = cytotoxic” value is -11.5% (inactive).

As to `COc1cc(C(=S)N2CCOCC2)cc(OC)c1OC`, the “activity, negative = cytotoxic” value is -12.9% (inactive).

As to `COc1ccc(S(=O)(=O)N2c3ccc(Cl)cc3[C@@](O)(c3ccccc3Cl)[C@H]2C(=O)N2CCC[C@@H]2C(N)=O)cc1OC`, the “activity, negative = cytotoxic” value was -8.15% (inactive).

Take `Cc1ccccc1C(=O)Nc1ccc(C(=O)N2CCCC(N(C)C)c3ccccc32)cc1` (stereo unspecified): the “activity, negative = cytotoxic” value is -0.569% (inactive).

Consider `CCCCCCCCC1CCC(=O)O1` (stereo unspecified), for which the “activity, negative = cytotoxic” value is 8.28% (inactive).

As to `NS(=O)(=O)c1ccc(NC(=O)CCC(=O)O)cc1`, the “activity, negative = cytotoxic” value was -11.7% (inactive).

Turning to `CCCCCCCCCCCCCC`, the “activity, negative = cytotoxic” value was 7.46% (inactive).

`CC(=O)OC(C)OC(=O)C(C)c1ccc(-c2ccccc2)c(F)c1` (stereo unspecified): the “activity, negative = cytotoxic” value was -12.6% (inactive).

The next experiment in a line: qHTS assay to identify small molecule agonists of the endoplasmic reticulum stress response signaling pathway - cell viability counter screen (AID 1159517).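 Also: HeLa cells carrying an ER stress response element beta-lactamase reporter; nearly all actives have a fitted effect of over 50% in size.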 The conditions noted are these: ESRE-bla HeLa viability, CellTiter-Glo luminescence, 5 h; series mostly up to 61 µM; activity change, negative = cytotoxicity: at the top concentration. The gist of the method: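 Cells, HeLa ESRE-bla; density, 1,500/well; dosing, 5 hr at 37 C, 5% CO2; readout, CellTiter-Glo luminescence after 30 min RT.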
On to `CC(CO)c1ccccc1` (stereo unspecified), for which the “activity change, negative = cytotoxicity” value was 4.99% (inactive).

In the case of `CCOc1cc([N+](=O)[O-])c(OCC)cc1N1CCOCC1`, the “activity change, negative = cytotoxicity” value was 2.62% (inactive).

Consider `CC(=O)c1sc(C)nc1C`, for which the “activity change, negative = cytotoxicity” value is -14.4% (inactive).

Take `O=S(O)(O)=S`: the activity change, negative = cytotoxicity was -2.33% [at 6.95 µM] (inactive).

Take `CCO[Si](CCCS)(OCC)OCC`: the “activity change, negative = cytotoxicity” value was 2.27% (inactive).

As for `N[C@@H](COP(=O)(O)O)C(=O)O`, the “activity change, negative = cytotoxicity” value was -8% [at 28.5 µM] (inactive).

For `Brc1ccc(-c2ccccc2)cc1`, the “activity change, negative = cytotoxicity” value is -1.75% (inactive).

As for `CCCCC(CC)COCCO` (stereo unspecified), the “activity change, negative = cytotoxicity” value was 2.19% (inactive).

As to `CN1C(C)(C)CCCC1(C)C`, the “activity change, negative = cytotoxicity” value is -4.5% (inactive).

For `Nc1nnc(-c2cccc(Cl)c2Cl)c(N)n1`, the “activity change, negative = cytotoxicity” value was 18.2% (inactive).

In the case of `COc1nccnc1NS(=O)(=O)c1ccc(N)cc1`, the “activity change, negative = cytotoxicity” value was 0.124% (inactive).

For the compound `Nc1ncnc(Nc2ccccc2)n1`, the “activity change, negative = cytotoxicity” value was 7.85% (inactive).

With `CC1=CCC(C(C)C)=CC1`, the “activity change, negative = cytotoxicity” value was -21.7% (inactive).

With `CN1CCN(CC(=O)N2c3ccccc3C(=O)Nc3cccnc32)CC1`, the activity change, negative = cytotoxicity is -3.52% [at 6.95 µM] (inactive).

As to `CCCOC(=O)C(C)O` (stereo unspecified), the “activity change, negative = cytotoxicity” value is -14.3% [at 78.8 µM] (inactive).

In the case of `CCOCCOCCOCC`, the “activity change, negative = cytotoxicity” value is -7.47% (inactive).

Take `CC(=C(CCOC(=O)C(C)C)SSC(CCOC(=O)C(C)C)=C(C)N(C=O)Cc1cnc(C)nc1N)N(C=O)Cc1cnc(C)nc1N`: the “activity change, negative = cytotoxicity” value is 19% (inactive).

Consider `COc1ccc(-c2cc(=O)c3c(O)cc(O[C@@H]4O[C@H](CO[C@@H]5O[C@@H](C)[C@H](O)[C@@H](O)[C@H]5O)[C@@H](O)[C@H](O)[C@H]4O)cc3o2)cc1O`, for which the “activity change, negative = cytotoxicity” value is -0.354% (inactive).

With `Cc1c(I)c(=O)n(-c2ccccc2)n1C`, the “activity change, negative = cytotoxicity” value was 10.9% (inactive).

With `CCCCCCCCSCC`, the “activity change, negative = cytotoxicity” value was -1.17% (inactive).

For `CCC(C=O)CC`, the “activity change, negative = cytotoxicity” value was 3.01% [at 78.8 µM] (inactive).

For the compound `COc1cc(NS(=O)(=O)c2ccc(N)cc2)nc(OC)n1`, the “activity change, negative = cytotoxicity” value is 8.29% (inactive).

On to `CCN(CC)CC(=O)Nc1c(C)cccc1C`, for which the “activity change, negative = cytotoxicity” value was 7.26% (inactive).

Consider `NC(CO)C(=O)NNCc1ccc(O)c(O)c1O` (stereo unspecified), for which the “activity change, negative = cytotoxicity” value was -7.4% (inactive).

For `CCCCCCCCCCl`, the “activity change, negative = cytotoxicity” value was -10.6% [at 78.8 µM] (inactive).

For the compound `CCOC(=O)c1ncn2c1CN(C)C(=O)c1cc(F)ccc1-2`, the “activity change, negative = cytotoxicity” value is -0.615% (inactive).

As for `N[C@@H](CCC(=O)N[C@@H](CS)C(=O)NCC(=O)O)C(=O)O`, the “activity change, negative = cytotoxicity” value was 2.03% [at 28.5 µM] (inactive).

As to `Cc1cc(C(C)(C)C)c(O)c(C)c1CC1=NCCN1`, the “activity change, negative = cytotoxicity” value is 15.4% (inactive).

On to `O=C(O)Cc1ccc(Cl)cc1Cl`, for which the “activity change, negative = cytotoxicity” value was 7.26% (inactive).

Consider `O=C(OCc1ccccc1)C(=O)OCc1ccccc1`, for which the “activity change, negative = cytotoxicity” value was 8.81% (inactive).

`CC(C)C(=O)OCCc1ccccc1`: the “activity change, negative = cytotoxicity” value is -4.94% (inactive).

As for `COc1cc(C(=S)N2CCOCC2)cc(OC)c1OC`, the “activity change, negative = cytotoxicity” value is -0.609% (inactive).

With `COc1ccc(S(=O)(=O)N2c3ccc(Cl)cc3[C@@](O)(c3ccccc3Cl)[C@H]2C(=O)N2CCC[C@@H]2C(N)=O)cc1OC`, the “activity change, negative = cytotoxicity” value was -6.84% (inactive).

`Cc1ccccc1C(=O)Nc1ccc(C(=O)N2CCCC(N(C)C)c3ccccc32)cc1` (stereo unspecified): the “activity change, negative = cytotoxicity” value is 0.764% (inactive).

`CCCCCCCCC1CCC(=O)O1` (stereo unspecified): the “activity change, negative = cytotoxicity” value is -0.389% (inactive).

For the compound `NS(=O)(=O)c1ccc(NC(=O)CCC(=O)O)cc1`, the “activity change, negative = cytotoxicity” value was 7.03% (inactive).

Take `CCCCCCCCCCCCCC`: the “activity change, negative = cytotoxicity” value is -1.44% (inactive).

Turning to `CC(=O)OC(C)OC(=O)C(C)c1ccc(-c2ccccc2)c(F)c1` (stereo unspecified), the “activity change, negative = cytotoxicity” value is -6.63% (inactive).
